Tau fil binding: qHTS Assay for Tau Filament Binding | Microtubule-associated protein tau (Homo sapiens), P10636 | recombinant tau filaments, thioflavin S fluorescence, 15 h; filaments grown with octadecylsulfate alongside compound | Potency, µM (titrated, usually from 57.1 µM), for inactives: top-dose activity change, negative = inhibition | hit rate 2% among 71,000 | AID 596, 2007;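 further: on the % scale 0 is the no-effect control and ±100 the full control effect; actives lower thioflavin S fluorescence by blocking filaments or displacing dye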
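Tau 2 uM in ThS buffer dispensed; compound added; 60 uM ODS added (finals 1 uM tau, 30 uM ODS); 15 h 37 C; fluor ex450/em510.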
TSHR agonist: qHTS Assay for Agonists of the Thyroid Stimulating Hormone Receptor; Thyrotropin receptor (Homo sapiens), P16473; HEK293-CNG-TSHR cells (CNG channel as cAMP sensor), membrane potential dye, cAMP; Potency, µM (top dose mostly 57.1 µM), for inactives: at the top dose activation, most hits filed as activators; hit rate 0.48% among 73,000; active means well fitted activation curve with a large enough effect in the main read-out, with a control signal flat, not every such curve was filed as active; inconclusive means small, poorly fitted or top-dose-only effect, or a change in a side signal; inactive means no such curve, though single readings can be large or run the other way; % of control where 0% means no effect;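 further: the control signal comes from parental cells without the receptor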
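cAMP rise detected as CNG-channel membrane depolarization by fluorescent dye (emission 590 nm), 30 min after compound, following 60 min dye loading containing 100 uM RO 20-1724 at room temperature. Cells: TSHR/CNG HEK 293, with parental CNG HEK 293 as control.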
HEK293 cAMP ctrl: qHTS Assay for Agonists of the Thyroid Stimulating Hormone Receptor: Activators of Intracellular cAMP Concentrations in Parental HEK 293; parental HEK293 CNG cAMP sensor, membrane potential fluorescence; Potency, µM (top dose mostly 57.1 µM), for the others: at the highest dose activation, actives largely listed as activators; hit rate 2.5% among 73,000; AID 938, 2007; further: % of control where 0% means no effect; nearly all actives have a fitted effect of over 55% in size
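Parental HEK 293 cells stably expressing a modified CNG channel (no TSHR) report cAMP rise as membrane depolarization. Membrane potential dye with 100 uM RO 20-1724 was loaded for 60 min at room temperature, then compound added for 30 min; fluorescence read at 590 nm.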
FLuc inh: qHTS Assay for Inhibitors of Firefly Luciferase; Luciferin 4-monooxygenase (Photinus pyralis), P08659; purified firefly luciferase, luminescence, 8 min; Potency, µM (highest dose often 57.1 µM), for the others: at the highest dose activity change, negative = inhibition, actives largely listed as inhibitors; hit rate 2.2% among 72,000; AID 411, 2009; further: on the % scale 0 is the no-effect control and ±100 the full control effect; nearly all actives have a fitted effect of over 40% in size
Target sequence (P08659 whole entry, looked up): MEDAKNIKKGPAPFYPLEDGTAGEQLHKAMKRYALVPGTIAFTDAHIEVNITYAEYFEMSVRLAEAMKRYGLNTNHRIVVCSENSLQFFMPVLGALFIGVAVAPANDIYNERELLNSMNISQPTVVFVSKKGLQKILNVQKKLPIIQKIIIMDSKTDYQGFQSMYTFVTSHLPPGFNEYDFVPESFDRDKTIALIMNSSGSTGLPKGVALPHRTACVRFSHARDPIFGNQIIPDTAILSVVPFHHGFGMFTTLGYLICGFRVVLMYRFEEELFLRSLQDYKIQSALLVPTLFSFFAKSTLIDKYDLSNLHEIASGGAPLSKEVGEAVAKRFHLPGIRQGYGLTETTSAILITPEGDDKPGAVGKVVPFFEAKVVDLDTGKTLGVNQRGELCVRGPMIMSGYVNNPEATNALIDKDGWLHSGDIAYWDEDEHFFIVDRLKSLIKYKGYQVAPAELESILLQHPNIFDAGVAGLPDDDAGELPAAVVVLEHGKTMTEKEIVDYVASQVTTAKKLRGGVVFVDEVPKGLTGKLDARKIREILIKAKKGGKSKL
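Luminescence read-out after 8 min at room temperature; enzyme reaction used luciferin plus 10 uM ATP (linear range) in imidazole buffer pH 7.2 with KCl, MgCl2, Tween 20 and BSA. Each sample was run as a titration.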
ERK AVP inh: qHTS Assay for Inhibitors of the ERK Signaling Pathway using a Homogeneous Screening Assay. hit rate 0.99% among 72,000. Potency, µM (series often up to 57.5 µM), for the others: at the top dose activity, negative = inhibition, most hits filed as inhibitors. HEK293-V1b, vasopressin-stimulated pERK AlphaScreen; further: on the % scale 0 is the no-effect control and ±100 the full control effect; nearly all actives have a fitted effect of over 55% in size
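qHTS, compounds titrated on V1b-expressing HEK293 cells. Preincubation 30 min at 37C, vasopressin 25 nM for 5 min, lysis 10 min, bead incubation 5 hr at room temperature.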
Bst PK mod: Pyruvate Kinase; purified pyruvate kinase, luminescence ATP production; ribose 5-phosphate activator present at AC10; Potency, µM; hit rate 1.2% among 51,000; AID 361, 2006; in the data active means potency below about 11 µM; inconclusive means mostly about 12 µM to 25 µM;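 the screen sought inhibitors and activators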;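 further: scaled between full activation by ribose 5 phosphate and full inhibition by luteolin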
* = called active by the depositor; i = inactive; u = inconclusive; x = not tested or not shown; [ ] = remark or other dose. Rows were chosen to be rich in hits. Some 7.2% of all compounds tested hit in one or more screens of this group. Unless noted, the call rests on the fitted dose curve; in most records, active means well fitted curve in the direction sought with a large enough effect; inconclusive means small, poorly fitted or top-dose-only effect, or another doubt; inactive means no such curve, though single readings can be large; an effect the other way counts as inactive or inconclusive. Potency means the concentration at half of the fitted maximal effect.

SMILES	Tau fil binding	TSHR agonist	HEK293 cAMP ctrl	FLuc inh	ERK AVP inh	Bst PK mod
Nc1[nH]nc2nc3ccccc3nc12	40µM*	2%	-9%	2%	-14%	x
CCOc1ccc2nc(NC(=O)CS(=O)(=O)c3ccccc3)sc2c1	-8%	-5%	0%	-24%	u	>57
c1ccc(CNc2ccnc(-c3ccc4c(c3)OCO4)n2)cc1	3%	u	u	-4%[2.29 µM]	-13%	x
C=C[C@@](C)(O)CC[C@H]1[C@]2(C)CCCC(C)(C)[C@H]2CC[C@]1(C)O	u	x	-7%	0%[11.4 µM]	x	x
O=C(Nc1ccc(-c2noc(CCc3ccccc3)n2)cc1)c1ccco1	49%	12%	8%	10µM*	-7%	u
CC(=O)c1c(C)[nH]c(C(=O)OCCCCN2C(=O)c3ccccc3C2=O)c1C	-2%	x	23%	7%	13µM*	>57
COc1ccccc1NC(=O)c1oc2ccccc2c1NC(=O)c1cc(OC)c(OC)c(OC)c1	13%	6%	9%	-6%	21%	>57
COc1ccccc1CN1CC[C@@]2(CCCN(C(=O)c3ccco3)C2)C1	-16%	u	u	1%[11.4 µM]	-16%	x
OB(O)c1csc2ccccc12	x	u	u	x	-16%	x
CC(C)OC(=O)CSc1nc2cccnc2n1C1CCCCC1	-1%	u	16µM*	2%	20%	>57
Cc1cc(NC(=O)c2c(F)c(F)c(F)c(F)c2F)no1	-6%	x	1%	3%	-11%	>57
Cc1cc(=O)cc(C)n1-c1ccccc1N1CCOCC1	7.9µM*	4%	-10%	-3%	u	i
CN(C)c1ccc(-c2cncnc2NCc2ccccc2)cc1	-11%	28%	-22%	-1%[2.29 µM]	25µM*	x
Cc1cc(NCCCN2CCOCC2)n2ncc(-c3ccccc3)c2n1	-15%	-3%[11.4 µM]	-8%	13µM*	18%	x
Cc1cc(Cl)cc2c1NC(=O)[C@]21[C@@H]2C(=O)N(Cc3ccccc3)C(=O)[C@@H]2[C@@H]2CCCN21	25µM*	19%	-12%	-2%	u	>57
Cc1cc(C)n(-c2nc3ccccc3c(=O)n2OCC(=O)Nc2c(C)cccc2C)n1	-5%	13µM*	27%	2%	u	>57
CCOC(=O)c1cnc(-n2nc(C)cc2C)nc1NCc1ccccc1	178%	u	20µM*	-4%	u	>57
O=C(c1cnccn1)N1CCC2(CC1)CN(c1cccc(-c3ccccc3)c1)C2	-21%	x	13%	-2%[11.4 µM]	-21%	x
Clc1ccc(C2=Nn3c(nnc3-c3n[nH]c4c3CCC4)SC2)cc1	-3%	u	25µM*	2%	-7%	>57
O=C(NCCN1CCOCC1)c1cccs1	0%	-3%	-1%	-1%	9%	>57
CCNc1ncc2nc(-c3ccc(F)cc3)c(=O)n(CCOC)c2n1	15%	6%	9%	1%[11.4 µM]	-20%	x
CCc1nc(SCC(=O)N2CCCC2)c2ccccc2n1	-11%	u	u	-2%	-12%	>57
C/C1=C/CC(C)(C)/C=C/C/C(C)=C/CC1	x	x	x	x	-3%	x
CCOC(=O)c1ccc(Oc2nc(SC)nc(N(C)C)n2)cc1	8%[11.4 µM]	u	3.2µM*	1%	71%	x
O=C(COc1ccccc1)Nc1nc2ccccc2[nH]1	2%	-2%	6%	20µM*	-23%	x
SMILES	Tau fil binding	TSHR agonist	HEK293 cAMP ctrl	FLuc inh	ERK AVP inh	Bst PK mod
O=c1oc2c3c4c(cc2s1)CCCN4CCC3	25µM*	-2%	-5%	0%	u	x
O=C1c2cc([N+](=O)[O-])ccc2-c2ccc3c4ccc5c6c(ccc(c7ccc1c2c73)c64)C(=O)c1cc([N+](=O)[O-])ccc1-5	1.6µM*	0%[11.4 µM]	7%[11.4 µM]	-3%[11.4 µM]	-8%[11.5 µM]	x
Cn1c(=O)c(CCc2ccccc2)nc2cnc(N3CCOCC3)nc21	-3%	5%	10%	-1%[11.4 µM]	-28%	x
CC(=O)N1CCCc2cc(S(=O)(=O)N(C)CCC#N)ccc21	1%	-2%	3%	5%	6%	>57
CN(C)c1ccc(Nc2nc(-c3cccnc3)cs2)cc1	2.5µM*	10%[11.4 µM]	-15%[11.4 µM]	0.63µM*	u	x
CCOC(=O)C1CSC(Cc2ccc(OCc3ccc([N+](=O)[O-])cc3)cc2)N1 (stereo not given)	x	-5%	-7%	x	-22%	x
COc1ccc(CC(=O)Nc2ccc(OC)c(NC(=O)c3ccco3)c2)cc1	-5%	-2%	13%	0%	-2%	>57
NS(=O)(=O)c1ccc(N=Nc2cc3ccccc3c(C(=O)O)c2O)cc1	1.3µM*	-26%[11.4 µM]	-25%[11.4 µM]	0%[11.4 µM]	-26%[11.5 µM]	x
COc1cccc(C(=O)Nc2c(C)n[nH]c2C)c1	3%	-2%	4%	4%	-6%	>57
COC(=O)c1[nH]c2cc(OC)c(OC)cc2c1NC(=O)c1cccc(OC)c1	-2%	u	-32%	7.9µM*	-14%	i
Cc1c(Cl)cccc1NC(=O)c1cc(-c2ccc(O)cc2)on1	186%	15%	6%	-4%	-3%	x
COc1cccc(CNc2ccc(N3CCCCC3)cc2)c1OC	7.9µM*	-5%	9%	u	20µM*	>57
COc1ccc(-n2c(/C=C(\C)O)nc(=O)c3c(C)cc(C)nc32)cc1	17%	u	25µM*	4%	-17%	>57
CCOC(=O)[C@]1(C(NC(=O)OC)c2ccco2)CCCC1=O (stereo not given in full)	x	-1%[11.4 µM]	8%[11.4 µM]	x	-9%[11.5 µM]	x
CCCn1c(C)nc2c(NCCN(C)C)nc(C)nc21	1%	3%	0%	x	2%	x
Cc1cc(C(=O)NC2=NCCS2)cs1	12%	1%	4%	16µM*	-4%	x
CC(C)(C)n1ncc2c(=O)n(CC(=O)NCCc3ccccc3)cnc21	6%	2%	10%	-2%	-6%	>57
CC1(C)Cc2ccccc2-c2nnc(SCC(=O)Nc3nc4ccccc4s3)n21	221%	u	5µM*	-3%	53%	>57
CC(=O)OCC1OC(c2ccccc2)C(OC(C)=O)C(OC(C)=O)C1OC(C)=O (stereo not given)	13%	u	u	0%	-31%	x
CC(C)COc1ccc(-c2nnc(-c3ccncc3)o2)cc1	-13%	u	u	3%	-4%	2.3*
O=C(CCC(=O)N1CCc2ccccc21)N1CCc2ccccc21	-8%	u	u	0%	-10%	>57
C[C@]12CC[C@H]3c4ccc(O)cc4CC[C@@H]3[C@H]1CC[C@@H]2OC(=O)CCC1CCCC1	1%[11.4 µM]	1%[11.4 µM]	11%[11.4 µM]	2%[11.4 µM]	9%[11.5 µM]	x
